Here are results for 106 molecules from PubChem BioAssay AID488922 (Johns Hopkins Ion Channel Center, 2010).

Each structure is given as a SMILES string. Screen size: about 310,000 compounds; about 3,800 (1.2%) were called active. The sample holds actives, similar compounds and a random draw of the others, so the mix is not that of the screen.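 How the source made its calls: active means ratio B-score over 3 SD below the library mean, with starting fluorescence within 5 SD of its mean; inactive means the rest, inconclusive results apart.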

This assay deals with Potassium channel subfamily K member 9 (Homo sapiens) (UniProt Q9NPC2). In words: KCNK9 potassium channel inhibitors, primary screen, HEK293 cells, thallium flux (AID 488922).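 On B-score: negative B-score means less thallium flux so channel inhibition.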 Particulars: HEK293 KCNK9, FluxOR thallium flux fluorescence, at 10 µM; hits give low values.
Sequence of Potassium channel subfamily K member 9 (Homo sapiens) (Q9NPC2 whole entry, looked up): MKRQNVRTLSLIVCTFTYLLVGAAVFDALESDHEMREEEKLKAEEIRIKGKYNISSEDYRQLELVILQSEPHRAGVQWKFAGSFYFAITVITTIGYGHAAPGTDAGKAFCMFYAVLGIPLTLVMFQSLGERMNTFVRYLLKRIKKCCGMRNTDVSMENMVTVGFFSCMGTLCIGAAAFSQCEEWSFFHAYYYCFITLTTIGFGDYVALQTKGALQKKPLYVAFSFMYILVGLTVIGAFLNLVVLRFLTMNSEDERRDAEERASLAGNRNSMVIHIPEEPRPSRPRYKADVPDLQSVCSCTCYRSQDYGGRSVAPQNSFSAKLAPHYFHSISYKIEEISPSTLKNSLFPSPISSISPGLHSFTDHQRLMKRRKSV
In the case of `CC(C)Cn1c(N)c(C(=O)COC(=O)CN2C(=O)C3CC=CCC3C2=O)c(=O)n(C)c1=O` (stereo unspecified), the B-score entry was “inactive”. Then `CCc1nnc(NC(=O)CSc2nc(SC)ns2)s1`, with “inactive”; and `CC1Cc2ccccc2N1C(=O)c1cc2sccc2n1Cc1ccccc1` (stereo unspecified), with “inactive”; and `CCOc1ccc(CN(Cc2ccco2)C(c2cccs2)c2nnnn2C(C)(C)C)cc1` (stereo unspecified), with -17 (active). Turning to `O=C(Cc1ccc2c(c1)CCCC2)Nc1ccccc1Cl`, the B-score entry is “inactive”.

For the molecule `O=C1CC2(CC(c3ccc(Cl)cc3)=NO2)C(=O)N1c1ccccc1` (stereo unspecified), the B-score result is “inactive”. On to `O=C(NCc1ccco1)c1ccc([N+](=O)[O-])cc1Cl`, for which the B-score entry was “inactive”. As for `COc1ccc(C2CC(c3cccs3)=NN2c2ccc(F)cc2)cc1OC` (stereo unspecified), the B-score is -7.88 (active). The figure for `CCOc1ccc(C2c3[nH]c4ccccc4c3CCN2Cc2cccn2-c2ncccn2)cc1` (stereo unspecified) is -9.89 (active); for `Cc1ccc(-n2c(SCC(=O)Nc3ncc(Cl)cc3Cl)nc3ccccc32)cc1` it is “inactive”. The entry for `Cn1c(=O)n(C)c2cc(C(=O)Nc3ccc(Br)cc3)ccc21` is “inactive”; for `CC(C)c1ccc2c(c1)c(SC(C)(C)C)c(CC(C)(C)C(=O)O)n2Cc1ccc(Cl)cc1` it is “inactive”; for `CCCn1c(SCC(=O)Nc2ccc(C)c(S(=O)(=O)N3CCOCC3)c2)n[nH]c1=O` it is “inactive”.

In the case of `CC(=O)N1CCN(c2ccccc2NC(=S)NC(=O)c2cc3ccccc3o2)CC1`, the B-score result was “inactive”.

Regarding `CCn1c(=O)n(CC)c2cc(N3CCCC3)c(NC(=O)c3ccccc3Br)cc21`, the B-score entry was “inactive”. Regarding `COc1cc(NC(=S)NCc2ccc(S(N)(=O)=O)cc2)cc(OC)c1`, the B-score result is “inactive”. With `CC(C)C(c1nnnn1CCc1ccccc1)N1CCN(C(=O)c2ccco2)CC1` (stereo unspecified), the B-score entry was “inactive”. Turning to `COc1ccc(C2Nc3ccccc3C(=O)N2c2ccc(Cl)cc2)cc1Cn1cc([N+](=O)[O-])cn1` (stereo unspecified), the B-score is -7.96 (active). For the molecule `COC(=O)c1ccc(C(NC(=O)OCc2ccccc2)/C(F)=C/[C@@H](C)C(=O)O)cc1` (stereo partly specified), the B-score result is “inactive”. The entry for `Cc1c(OC(C)C(=O)N[C@@H](Cc2ccccc2)C(=O)O)ccc2c3c(c(=O)oc12)CCCC3` (stereo partly specified) is “inactive”; for `O=C(NNc1c2ccccc2nc2ccccc12)c1cc2ccccc2cc1O` it is -7.49 (active). Turning to `O=C(NCc1ccco1)c1ccc(NS(=O)(=O)c2cccc([N+](=O)[O-])c2)cc1`, the B-score is -8.56 (active). The entry for `Cc1ccc(C(C[N+](=O)[O-])c2c(C)cc3ccccn23)cc1` (stereo unspecified) is “inactive”.

`CCOC(=O)C(=Cc1ccccc1OC)C(=O)OCC`: the B-score entry was “inactive”. In the case of `OCCCNC(c1ccccc1)c1ccc(O)cc1` (stereo unspecified), the B-score entry was “inactive”. Consider `O=C(CN1CCN(c2ccc(F)cc2)CC1)Nc1ccccc1`, for which the B-score entry was “inactive”. For `CCSC1=NCCN1C(=O)c1ccc(S(=O)(=O)N(CC)CC)cc1`, the B-score result was “inactive”.

Turning to `O=C(OCC(=O)N(CCc1ccccc1)Cc1ccccc1)c1ccccc1[N+](=O)[O-]`, the B-score was -17.6 (active). Take `Cc1ccc(S(=O)(=O)Cc2cc(-c3ccc(Cl)cc3)no2)cc1`: the B-score entry is “inactive”. With `COc1ccc(C2CC(c3cccs3)=NN2C(=O)CSc2nncs2)cc1OC` (stereo unspecified), the B-score result was “inactive”.

For the molecule `Cc1nc(N2CCN(c3ccccn3)CC2)c2c(C)c(C(=O)Nc3ccc(F)cc3)sc2n1`, the B-score entry is “inactive”. On to `CCCCC(CC)CNC(=O)C(=O)C1C(=O)Nc2ccccc21` (stereo unspecified), for which the B-score result was “inactive”.

For the molecule `O=S(=O)(Cc1noc(-c2ccc(OC(F)(F)F)cc2)n1)c1ccc(F)cc1`, the B-score entry was “inactive”. For the molecule `CC1Cc2ccccc2N1S(=O)(=O)c1ccc(Cl)nc1` (stereo unspecified), the B-score result was “inactive”. Turning to `Oc1ccc(/C=N/N(Cc2ccccc2)c2ccccc2)cc1`, the B-score was -7.55 (active). Then `CCOC(=O)c1ccc(NC(=O)Cc2cccs2)cc1`, with “inactive”; and `CC(c1ccccn1)N(CCN(C)C)C(=S)Nc1ccccc1F` (stereo unspecified), with “inactive”; and `COCCN(Cc1nc(-c2ccc(C(F)(F)F)cc2)no1)C(C)C`, with “inactive”. `c1ccc(-c2nc(NCc3ccco3)c3ccccc3n2)cc1`: the B-score is -6.58 (active). Take `CN=C1SC(CC(=O)Nc2ccc(C(=O)O)cc2)C(=O)N1C` (stereo unspecified): the B-score entry is “inactive”. Regarding `COC(=O)C1=C(Nc2ccc(OC)cc2)C=C(C)C(C(=O)OC)C1c1ccc(C)cc1` (stereo unspecified), the B-score result is “inactive”. Turning to `Cc1ccc2nc(C)c3c(c2c1)N(c1ccccc1)CC3`, the B-score result is “inactive”. In the case of `O=C(CC(NC(=O)c1ccccc1)c1ccccc1)Nc1ccc(F)c(F)c1` (stereo unspecified), the B-score is -10 (active). As to `CN(Cc1ccccn1)Cc1nc(-c2ccc(Cl)cc2)no1`, the B-score result was “inactive”. On to `CC(OC(=O)c1ccccc1OCc1ccc(Cl)cc1)C(N)=O` (stereo unspecified), for which the B-score entry is “inactive”. As for `COc1ccc(C)cc1NC(=O)C(Sc1ccccc1)c1ccccc1` (stereo unspecified), the B-score is -8.19 (active). Take `CC1=CC(=C(C#N)c2nc3ccccc3s2)C=C(C)N1c1ccc(F)cc1F`: the B-score result was “inactive”. On to `CC(C)N(C(=O)CSc1nc(COc2ccccc2)nc2ccccc12)C(C)C`, for which the B-score is -17.1 (active). Then `COc1ccc(NC(=O)C(CC(C)C)NS(=O)(=O)c2ccc3c(c2)CCN3C(C)=O)cc1OC` (stereo unspecified), with “inactive”; and `Cc1cc(SCc2c(F)cccc2Cl)nc(=O)[nH]1`, with “inactive”. For the molecule `Cc1ccc2cccc(OCCCOc3ccccc3CO)c2n1`, the B-score result is “inactive”.

Consider `O=C(c1ccccc1)C(Cn1cncn1)C(Sc1ccccc1)c1ccccc1` (stereo unspecified), for which the B-score entry was “inactive”. The entry for `Cc1onc(-c2ccccc2Cl)c1C(=O)OCc1nnc(-c2ccccc2)o1` is “inactive”; for `Cc1cc(=O)oc2c1ccc1ccccc12` it is “inactive”.

With `CCC/C=C(\CCC)C(NC(=O)Cc1ccccc1)c1ccc(C(=O)OC)cc1` (stereo unspecified), the B-score was -13.9 (active).

For `CCC(C)(C)n1nnnc1C(c1cccs1)N1CCN(c2nc3ccccc3s2)CC1` (stereo unspecified), the B-score was -9.04 (active). Consider `CCOC(=O)c1ccc(S(=O)(=O)N(CCO)Cc2cc3cc(OC)c(OC)cc3[nH]c2=O)cc1`, for which the B-score result was “inactive”.

`Cc1c(C(=O)N2CC(C)OC(C)C2)sc2nc(-c3ccccc3)cn12` (stereo unspecified): the B-score entry was “inactive”. Turning to `COc1ccc(-c2cnc(SCCNC(=O)c3ccc4c(c3)OCO4)[nH]2)cc1`, the B-score entry was “inactive”. Turning to `CC(CC(=O)Nc1cc(C(F)(F)F)ccc1Cl)c1ccccc1` (stereo unspecified), the B-score entry was “inactive”. Turning to `O=[N+]([O-])/C=C1\CCCCCN1`, the B-score result is “inactive”. `CCCC(c1nnnn1C(C)(C)C)N1CCN(Cc2ccccc2)CC1` (stereo unspecified): the B-score entry is “inactive”. Then `COc1ccccc1/C=C/C(=O)NC1CC2CCC1C2` (stereo unspecified), with “inactive”; and `CC1CCC(NC(=O)CNC(=O)c2ccc3ccccc3c2)CC1` (stereo unspecified), with “inactive”; and `CCN(c1ccccc1)S(=O)(=O)c1cc2c(cc1C)n(C)c(=O)c(=O)n2C`, with “inactive”. With `O=C(CN1CCCCCC1)NCCN1C(=O)S/C(=C\c2ccccc2Cl)C1=O`, the B-score entry was “inactive”. Then `O=C(/C=C/c1ccc(N2CCOCC2)cc1)c1ccccc1`, with “inactive”; and `Cc1cccc(NC(=O)c2sc3nc(N4CCOCC4)c4c(c3c2N)CCCC4)c1`, with “inactive”; and `COc1ccc(C(C)C)cc1S(=O)(=O)Nc1ncn[nH]1`, with “inactive”. For `CC1Cc2ccccc2N1S(=O)(=O)c1c(N)n(C)c(=O)n(C)c1=O` (stereo unspecified), the B-score result was “inactive”. Then `O=C(O)COCC(=O)NCc1csc2ccc(Cl)cc12`, with “inactive”; and `Cc1ccc(NC(=O)CC2C(=O)N(Cc3ccccc3)C(=S)N2NC(=O)c2cccc(F)c2)c(C)c1` (stereo unspecified), with “inactive”. Take `CCOc1ccc(NC(=O)CN(C)C(=O)COc2cccc(CC)c2)cc1OCC`: the B-score entry was “inactive”. Take `Cc1cc(C)nc(NS(=O)(=O)c2ccc(N3C(=O)C4CCCCC4C3=O)cc2)n1` (stereo unspecified): the B-score result is “inactive”. Turning to `COC(=O)c1c(NC(=O)C(=O)N2CCCCC2)sc2c1CC(C)(C)OC2`, the B-score entry was “inactive”. Take `CCCn1c(C(O)c2cc(OC)ccc2OC)nc2ccccc21` (stereo unspecified): the B-score entry was “inactive”. As for `CCCCCC(=O)N1CCN(S(=O)(=O)c2ccc3c(c2)OCCCO3)CC1`, the B-score result is “inactive”. Then `CN(C)c1ccc(/C=N/N(Cc2ccccc2)c2ccccc2)cc1`, with “inactive”; and `Cc1cc(=O)[nH]c(N/N=C/c2ccc3c(c2)OCCO3)n1`, with “inactive”. Regarding `Cc1ccc(NC(=O)NC(=O)c2ccccc2)cc1F`, the B-score result is “inactive”. Then `CC(C)CCNC(=O)C(C)N(C(=O)Cn1nnc(-c2ccc(F)cc2)n1)C1CCCC1` (stereo unspecified), with -8.61 (active). As to `Cc1cc(NC(=O)/C=C/C(=O)N(CC(=O)NC2CCCC2)c2ccc(F)cc2)no1`, the B-score entry was “inactive”.

For the molecule `COc1ccc(/C=N/OCc2ccccc2C#N)c(OC)c1`, the B-score entry was “inactive”. With `O=C(CN1C(=O)/C(=C\c2ccccc2F)SC1=S)Nc1nc2ccccc2s1`, the B-score was -7.2 (active). In the case of `CCC1(C)Cc2c(sc3nc(SC)nc(N)c23)CO1` (stereo unspecified), the B-score entry was “inactive”. With `S=c1nc2ccccc2c2nc(-c3cccnc3)[nH]n12`, the B-score entry was “inactive”. For the molecule `CCOC(=O)N1CCC(NC(=O)CN2C(=O)COc3ccc(C(C)(C)C)cc32)CC1`, the B-score result is “inactive”. As to `O=C1c2ccccc2S(=O)(=O)N1CC(O)Cn1c2ccccc2c2ccccc21` (stereo unspecified), the B-score is -10.9 (active). As for `COC(=O)c1cc(NC2c3ccccc3C(=O)N2c2ccc(Cl)cn2)cc(C(=O)OC)c1` (stereo unspecified), the B-score is -8.59 (active).

Turning to `CCCSc1nc(NCc2ccco2)c2c3c(sc2n1)COC(C)(CC)C3` (stereo unspecified), the B-score is -9.18 (active).

On to `CCO[C@H]1OC(C(=O)NCc2ccccc2)=C[C@@H](c2coc3ccccc3c2=O)[C@@H]1CCCO`, for which the B-score result is “inactive”. Then `O=C(CNC(=O)c1cccnc1)N/N=C/c1cc(Br)c(O)c(Br)c1`, with “inactive”. For the molecule `Clc1cccc(-c2nc3nc4ccccc4nc3n2Cc2ccco2)c1`, the B-score is -10.9 (active). Take `COc1ccc(NC(=O)c2cc3nc(-c4ccccc4)cc(C)n3n2)cc1OC`: the B-score result is “inactive”. The entry for `CCOc1ccc(NS(=O)(=O)c2ccc(C(=O)NC3CCN(Cc4ccccc4)CC3)cc2)cc1` is “inactive”; for `Cc1ccc(C2(C)NC(=O)N(CC(=O)Nc3ccccc3C(=O)N3CCCCC3)C2=O)cc1` (stereo unspecified) it is “inactive”; for `Cc1ccccc1-n1cc(CNC(=O)CC2C(=O)NCCN2C/C=C/c2ccccc2)cn1` (stereo unspecified) it is “inactive”. `CCOn1c(SC(C)C)nc2ccccc2c1=O`: the B-score entry was “inactive”. The entry for `CCCCC(=O)NNC(=S)NC(=O)C(c1ccccc1)c1ccccc1` is “inactive”; for `O=C(COc1ccc([N+](=O)[O-])cc1Cl)Nn1cnnc1` it is “inactive”; for `CCOC(=O)[C@H]1[C@H]2COc3cc(OC)ccc3[C@@H]2N2C(=O)N(c3ccc(Br)cc3)C(=O)[C@@]12C` it is “inactive”. The entry for `COn1c(-c2ccc(Cl)cc2Cl)nc2ncccc21` is “inactive”. Then `CCOC(=O)c1cc2sccc2n1Cc1ccc(C#N)cc1`, with -12.8 (active). For the molecule `Cc1ccc(S(=O)(=O)/N=C(/NC(=S)Nc2c(C)n(C)n(-c3ccccc3)c2=O)c2ccccc2)cc1`, the B-score entry is “inactive”. Consider `Oc1ccccc1N1CCN(c2ncnc3sc(-c4ccccc4)cc23)CC1`, for which the B-score entry is “inactive”. The figure for `COc1ccc(C(=O)N2CCc3cc(OC)c(OC)cc3C2c2cccc([N+](=O)[O-])c2)cc1` (stereo unspecified) is -15.3 (active).
